Screening data as filed in PubChem BioAssay.
SKOV3 invasion – ovarian cancer metastasis inhibition, 3D TME model; Potency, µM (titrated, usually from 45.8 µM), for inactives: at the top dose activity change, negative = inhibition, hits mostly inhibitors; SKOV3ip1-GFP adhesion/invasion on 3D omental model, fluorescence; actives 0.1% (n = 46,000);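 further: potency means the concentration at half of the fitted maximal effect; plate controls were DMSO wells for no effect and tomatine positive control wells for full effect; nearly all actives have a fitted effect of over 65% in size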
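A 3D layer of primary human omental fibroblasts, mesothelial cells, fibronectin and collagen I, grown 48 hr, received SKOV3ip1-GFP cells in serum-free medium plus compounds at 0.36-46 umol/L. After 2 hr RT and 16 hr 37 C, fixed adherent GFP cells were counted; normalized to DMSO and tomatine.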
PTAP-TSG101 blk – inhibitors of HIV-1 PTAP binding to human TSG101, validation; Q99816; Fluorescence polarization, FITC-PTAP peptide/Tsg101, 20 min; Potency, µM (series often up to 115 µM), most hits filed as inhibitors; 44,000 tested, under 10 active; AID 1347069; further: potency means the concentration at half of the fitted maximal effect; 0% is about no effect
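Compounds pinned into 10 uM Tsg101 binding domain, then 50 nM FITC-PTAP peptide added in pH 7.5 HEPES buffer; FP read after 20 min, room temperature. Total S+P intensity flags fluorescent compounds; active cut-off <25 µM, efficacy <60%.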
HTT prom inh – HTT promoter inhibition; actives 0.93% (n = 48,000); HEK293 HTT promoter firefly luciferase reporter, 24 h; Potency, µM (highest dose often 57.5 µM), inactives show at the top dose activity change, negative = inhibition, usual class: inhibitors; further: potency means the concentration at half of the fitted maximal effect; nearly all actives have a fitted effect of over 50% in size
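HEK293 Fluc reporter, 2,500 cells/well, 24 h pre-culture; cpds up to 57.5 uM final, 24 h 37 degrees C; Dual-Glo, 10 min RT; normalized vehicle = 0%, zero RLU = -100%.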
NTMT1 inh – inhibitors of human N-terminal methyltransferase NTMT1. NTMT1 MTase-Glo SAH luminescence, purified enzyme. Potency, µM (highest dose often 114 µM), for inactives: at the highest dose activity change, negative = inhibition, actives largely listed as inhibitors. actives 2.5% (n = 59,000);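 further: potency means the concentration at half of the fitted maximal effect; plate controls were DMSO vehicle for no effect and no enzyme for full effect; nearly all actives have a fitted effect of over 65% in size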
Target sequence (Q9BV86 whole entry, looked up): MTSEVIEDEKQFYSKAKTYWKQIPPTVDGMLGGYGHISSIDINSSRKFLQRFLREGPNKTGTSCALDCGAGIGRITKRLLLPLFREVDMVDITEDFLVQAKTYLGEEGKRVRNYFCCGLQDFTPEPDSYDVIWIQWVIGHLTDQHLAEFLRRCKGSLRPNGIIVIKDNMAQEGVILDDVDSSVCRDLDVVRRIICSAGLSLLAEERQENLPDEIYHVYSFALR
GALK inh – inhibits human galactokinase; Potency, µM (top dose mostly 57.5 µM), without a hit: at the highest dose activity, negative = inhibition, hits mostly inhibitors; 44,000 tested, under 10 active; recombinant GALK, Kinase-Glo ATP luminescence, 1 h; AID 1347072;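 further: plate controls were full GALK reaction for no effect and reaction lacking GALK for full effect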
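Luminescent ATP-depletion readout (Kinase-Glo Plus, 10 min) after 1 h RT reaction of 5 nM GALK, 35 uM ATP, 100 uM galactose, pH 8.0 HEPES buffer. Decreased kinase activity scored as inhibition.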
HTT-AS act – activates huntingtin-antisense promoter activity; HEK293 HTT-AS promoter firefly luciferase reporter, 24 h; response scale: percent change from vehicle, -100% = no light; Potency, µM (series often up to 57.5 µM), inactives show at the top dose activity change, positive = activation, most hits filed as activators; actives 0.24% (n = 48,000); AID 1508624; further: potency means the concentration at half of the fitted maximal effect; nearly all actives have a fitted effect of over 55% in size
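Firefly luciferase signal from promoter-reporter HEK293 cells was scaled between vehicle (0%) and zero RLU (-100%). Compounds were tested at final concentrations of up to 57.5 uM over 24 h at 37 degrees C. PTC124 at 50 uM final served as control inhibitor.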
DYRK1A inh-1 – human DYRK1A kinase inhibition by ATP depletion readout; shares compounds with NTMT1 inh; recombinant DYRK1A, Kinase-Glo ATP depletion luminescence; Potency, µM (series often up to 76.9 µM), for the others: top-dose activity change, negative = inhibition, most hits filed as inhibitors; actives 80% (n = 100); AID 2705
CLK4 inh-1 – inhibits human CLK4 kinase in Kinase-Glo confirmation; shares compounds with NTMT1 inh; recombinant Clk4, Kinase-Glo ATP luminescence, 4.5 h; Potency, µM (series often up to 76.9 µM), for the others: top-dose activity, negative = inhibition, hits mostly inhibitors; actives 90% (n = 90); AID 493204
CLK4 inh-2 – CLK4 kinase inhibition, SAR round 2 | shares compounds with NTMT1 inh | Reaction Biology kinase assay, 10 uM ATP | Potency, µM, usual class: inhibitors | actives 100% (n = 65) | AID 504421; calls by dose curve
DYRK1A inh-2 – inhibitors of human DYRK1A kinase; shares compounds with NTMT1 inh; Reaction Biology kinase assay, 10 uM ATP; Potency, µM, usual class: inhibitors; actives 90% (n = 65); AID 504424;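 active means compounds that showed inhibition of Dyrk1a and received a fitted potency; inactive means compounds that showed no inhibition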
CLK2 RBC – inhibitors of human CLK2 kinase; Reaction Biology kinase assay, 10 uM ATP; Potency, µM, actives largely listed as inhibitors; actives 90% (n = 65); shares compounds with NTMT1 inh;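 active means compound that inhibits Clk2 kinase in the dose series, with an IC50 potency reported; inactive means no inhibition seen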
CLK3 inh – inhibitors of human CLK3 kinase; Potency, µM, hits mostly inhibitors; actives 40% (n = 65); recombinant CLK3 kinase assay, 10 uM ATP; shares compounds with NTMT1 inh;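 active means compounds that inhibited Clk3 enough in the ten-dose series to give a half-maximal potency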
DYRK1B inh – inhibitors of human Dyrk1b kinase; AID 504429; Potency, µM, usual class: inhibitors; shares compounds with NTMT1 inh; Recombinant Dyrk1b kinase assay, 10 uM ATP; actives 80% (n = 65);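 active means compounds whose dose response shows an inhibitor phenotype against the kinase Dyrk1b; inactive means compounds showing no inhibitor phenotype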
CLK1 inh – inhibitors of human CLK1 kinase; shares compounds with NTMT1 inh; recombinant Clk1 kinase assay, 10 uM ATP; Potency, µM, actives largely listed as inhibitors; actives 90% (n = 65);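 active means compounds that block the splicing kinase Clk1 enough to give a fitted half-inhibition concentration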
Sfp qHTS opt – Sfp PPTase inhibition, chemistry optimization; purified Sfp PPTase enzyme activity, qHTS; Potency, µM (titrated, usually from 114 µM), for inactives: at the highest dose activity change, negative = inhibition, hits mostly inhibitors; AID 540350; shares compounds with NTMT1 inh; actives 78% (n = 230)
HM489 growth – reduces growth of B. subtilis HM489 strain; shares compounds with NTMT1 inh; B. subtilis HM489 (acpS-) growth, BacTiter-Glo, 5 h; Potency, µM (titrated, usually from 114 µM), for inactives: at the highest dose activity change, negative = inhibition, most hits filed as inhibitors; actives 50% (n = 220)
Sfp gel opt – inhibits B. subtilis Sfp PPTase in gel assay | purified Sfp PPTase, gel-based product detection | shares compounds with NTMT1 inh | Potency, µM (top dose mostly 250 µM), for inactives: at the highest dose activity change, negative = inhibition, usual class: inhibitors | actives 54% (n = 220)
Sfp SAR2 – Sfp phosphopantetheinyl transferase inhibition, SAR round 2; shares compounds with NTMT1 inh; purified Sfp enzyme, PPTase activity, qHTS; Potency, µM (titrated, usually from 57.1 µM), for inactives: at the highest dose activity change, negative = inhibition, actives largely listed as inhibitors; actives 87% (n = 230); AID 602370
HSD17B4 inh – counter-screen for HPGD inhibitors: human HSD17B4 inhibition. shares compounds with NTMT1 inh. purified HSD17B4, estradiol/NAD+, NADH fluorescence. Potency, µM (highest dose often 57.1 µM), for the others: at the top dose activity change, negative = inhibition, usual class: inhibitors. actives 10% (n = 230)
ALDH1A1 counter – inhibits human ALDH1A1, off-target for HPGD inhibitors; shares compounds with NTMT1 inh; recombinant ALDH1A1, NADH fluorescence, propionaldehyde/NAD+; Potency, µM (highest dose often 57.1 µM), for inactives: at the highest dose activity change, negative = inhibition, hits mostly inhibitors; actives 93% (n = 230)
Target sequence (P00352 whole entry, looked up): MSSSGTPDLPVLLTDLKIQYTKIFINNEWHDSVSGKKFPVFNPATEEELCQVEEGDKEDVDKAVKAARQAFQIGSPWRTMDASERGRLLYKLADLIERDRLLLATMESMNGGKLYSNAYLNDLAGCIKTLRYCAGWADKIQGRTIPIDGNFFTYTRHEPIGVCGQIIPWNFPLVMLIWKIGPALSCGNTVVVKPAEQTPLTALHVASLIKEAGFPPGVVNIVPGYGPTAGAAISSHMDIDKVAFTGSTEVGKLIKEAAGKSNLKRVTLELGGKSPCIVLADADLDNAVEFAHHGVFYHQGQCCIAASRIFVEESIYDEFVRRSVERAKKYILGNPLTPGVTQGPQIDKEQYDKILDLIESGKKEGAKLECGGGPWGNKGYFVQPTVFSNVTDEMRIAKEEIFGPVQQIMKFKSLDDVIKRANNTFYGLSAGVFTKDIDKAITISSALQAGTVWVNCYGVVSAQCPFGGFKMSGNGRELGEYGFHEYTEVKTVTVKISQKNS
The depositor's hits bear a star; i = inactive; ? = inconclusive; · = no result shown; [ ] = remark or other dose. Hits are enriched below; roughly 2.5% of the tested compounds scored in any of these assays. Unless noted, the call rests on the fitted dose curve; in most records, active means well fitted curve in the direction sought with a large enough effect; inconclusive means small, poorly fitted or top-dose-only effect, or another doubt; inactive means no such curve, though single readings can be large; an effect the other way counts as inactive or inconclusive.

SMILES	SKOV3 invasion	PTAP-TSG101 blk	HTT prom inh	NTMT1 inh	GALK inh	HTT-AS act	Sfp qHTS opt	HM489 growth	Sfp gel opt	Sfp SAR2	HSD17B4 inh	ALDH1A1 counter	others
CC(C)N1CCc2c(sc(NC(=O)C3CCCC3)c2-c2nc3ccccc3s2)C1	·	·	·	-3.5%	·	·	·	·	·	·	·	·
COc1ccc2c(C)cc(SCC(=O)Nc3nsc(-c4ccccc4C)n3)nc2c1	-9.5%	i	-9.2%	4.9%	2.2%	-27.8%	·	·	·	·	·	·
CCn1cnc(CCN(C)c2ncnc3ccc(-c4ccc5c(c4)OCO5)cc23)c1	·	·	·	·	·	·	·	·	·	·	·	·	DYRK1A inh-1=8.23µM*
Cc1nc(CCN(C)c2ncnc3ccc(-c4ccc5c(c4)OCO5)cc23)cs1	·	·	·	?	·	·	·	·	·	·	·	·	CLK4 inh-1=0.0823µM*
O=C(O)c1cccc(-c2noc(-c3ccccc3C(F)(F)F)n2)c1	·	·	·	-2.6%	·	·	·	·	·	·	·	·
Cc1cc(C)nc(NC(=S)N2CCN(c3nccc(C(F)(F)F)n3)CC2)c1	·	·	·	?	·	·	2.1µM*	?	3.16µM*	1.15µM*	?	17.1µM*
Cc1cc(C)nc(NC(=S)N2CCN(c3cc(Cl)c(Cl)c(Cl)c3)CC2)c1	·	·	·	?	·	·	1.48µM*	7.7%	10µM*	0.36µM*	-7.6%	6.07µM*
CCN(CC)c1cc(C)c2cc(NC(=O)c3cc(OC)cc(OC)c3)ccc2n1	4.7%	i	-3.6%	-14.9%	0.0%	-17.8%	·	·	·	·	·	·
CC(C)C[C@H](C(=O)O)c1cc(-c2ccc(C(F)(F)F)cc2)cc(-c2ccc(C(F)(F)F)cc2)c1	·	·	·	-17.3%[57.5 µM]	·	·	·	·	·	·	·	·
Cc1nc(CN(C)c2ncnc3cc(-c4ccc5c(c4)OCO5)ccc23)cs1	·	·	·	?	·	·	·	·	·	·	·	·	DYRK1A inh-1=9.23µM*;CLK4 inh-2=15*;DYRK1A inh-2=i;CLK2 RBC=i;CLK3 inh=i;DYRK1B inh=i;CLK1 inh=i
FC(F)(F)c1cccc(N2CCN(C(=S)Nc3cccnc3)CC2)c1	·	·	·	?	·	·	?	?	-56.7%	40.8µM*	-19.0%	10.8µM*
Cc1cc(C)nc(NC(=S)N2CCN(c3ncnc4sccc34)CC2)c1	·	·	·	-21.5%[57.5 µM]	·	·	5.91µM*	?	39.8µM*	1.82µM*	-23.7%	9.61µM*
FC(F)(F)c1ccccc1-c1nc(NCc2ccc(-c3cccnc3)cc2)c2ccccc2n1	·	·	·	11.5%	·	·	·	·	·	·	·	·
Cc1cc(C)nc(NC(=S)N2CCN(c3cc(F)cc(F)c3)CC2)c1	·	·	·	·	·	·	6.63µM*	37.3µM*	10µM*	1.29µM*	·	·
N#Cc1ccc2[nH]c(O)c(-c3ccc(CN4CCOCC4)cn3)c2c1	·	·	·	5.3%[57.5 µM]	·	·	·	·	·	·	·	·
FC(F)(F)c1ccc(N2CCN(C(=S)Nc3ccccn3)CC2)cc1	·	·	·	?	·	·	2.35µM*	21µM*	5.01µM*	0.58µM*	-11.2%	2.41µM*
